Values joined by “and” are separate entries in the source; they are usually repeats but may differ in a detail not shown here. Equal entries are not always repeated. Out of some 5,500 compounds screened, about 2,000 (36%) were called active. About 18% were inconclusive and are not listed. Rule as the data show it: active = normalized growth mostly below about 0.91 (no sharp cut-off); inconclusive = no clear call, values can overlap the other calls; inactive = mostly above about 0.92. Some of the results follow.
Assay: chemical genetic growth profiling, strain panel (AID 1159580);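 also: tested at 20 µM; growth read once vehicle control cultures reached saturation at 30 °C; 1 = growth at the plate median or of vehicle wells; lower values mean less growth of the strain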
Details: S. cerevisiae deletion strains, growth OD

Measured: normalized growth

COC(=O)C(O)c1ccccc1 (stereo unspecified)
inactive: locus YAL021C, strain ccr4, active compounds read low 1.02 | locus YAL026C, strain drs2, active compounds read low 1.01 | locus YAL030W, strain snc1, active compounds read low 0.984 | locus YBL061C, strain skt5, active compounds read low 0.996 | locus YBR009C, strain hhf1, active compounds read low 1.01 | locus YBR021W, strain FUR4, active compounds read low 1.06 | locus YBR023C, strain chs3, active compounds read low 1.01 | locus YBR171W, strain sec66, active compounds read low 0.99 | locus YBR229C, strain ROT2, active compounds read low 0.999 | locus YBR231C, strain swc5, active compounds read low 0.961 | locus YBR279W, strain paf1, active compounds read low 0.999 | locus YCL011C, strain gbp2, active compounds read low 1.02 | locus YCL016C, strain dcc1, active compounds read low 1.02 | locus YCL029C, strain bik1, active compounds read low 0.982 | locus YCL069W, strain vba3, active compounds read low 1 | locus YCR088W, strain abp1, active compounds read low 0.99 | locus YDL005C, strain med2, active compounds read low 0.984 | locus YDL035C, strain GPR1, active compounds read low 1.05 | locus YDL040C, strain nat1, active compounds read low 0.991 | locus YDL074C, strain BRE1, active compounds read low 1.05 | locus YDL101C, strain DUN1, active compounds read low 0.977 | locus YDL134C, strain PPH21, active compounds read low 0.964 | locus YDL185W, strain tfp1, active compounds read low 0.949 | locus YDL192W, strain arf1, active compounds read low 1.01 | locus YDR001C, strain nth1, active compounds read low 0.99 | locus YDR069C, strain doa4, active compounds read low 0.996 | locus YDR101C, strain arx1, active compounds read low 1.05 | locus YDR137W, strain rgp1, active compounds read low 1.01 | locus YDR159W, strain sac3, active compounds read low 0.973 | locus YDR162C, strain NBP2, active compounds read low 0.975 | locus YDR195W, strain ref2 0.909 | locus YDR297W, strain sur2, active compounds read low 0.992 | locus YDR318W, strain mcm21, active compounds read low 0.985 | locus YDR334W, strain swr1, active compounds read low 0.98 | locus YDR335W, strain msn5, active compounds read low 1.01 | locus YDR388W, active compounds read low 0.973 | locus YDR392W, strain spt3, active compounds read low 1.02 | locus YDR502C, strain sam2, active compounds read low 0.969 | locus YEL003W, strain gim4, active compounds read low 0.99 | locus YEL037C, strain rad23, active compounds read low 0.992 | locus YEL061C, strain CIN8 (second series), active compounds read low 0.983 | locus YEL061C, strain CIN8, active compounds read low 0.991 | locus YER015W, strain faa2, active compounds read low 1.01 | locus YER016W, strain bim1, active compounds read low 0.993 | locus YER110C, active compounds read low 0.984 | locus YER111C, strain swi4, active compounds read low 0.981 | locus YER155C, strain BEM2 (second series), active compounds read low 0.978 | locus YER155C, strain BEM2, active compounds read low 0.988 | locus YER167W, strain BCK2, active compounds read low 1.01 | locus YFR010W, strain ubp6, active compounds read low 0.974 | locus YGL078C, strain dbp3, active compounds read low 0.974 | locus YGL086W, strain mad1, active compounds read low 0.996 | locus YGL167C, strain pmr1, active compounds read low 0.995 | locus YGL173C, strain kem1, active compounds read low 0.981 | locus YGL227W, strain vid30, active compounds read low 1 | locus YGL240W, strain doc1, active compounds read low 0.99 | locus YGL248W, strain PDE1, active compounds read low 0.983 | locus YGL253W, strain hxk2, active compounds read low 0.983 | locus YGR078C, strain PAC10, active compounds read low 0.974 | locus YGR135W, strain pre9, active compounds read low 0.941 | locus YGR229C, strain SMI1, active compounds read low 0.961 | locus YGR252W, strain gcn5, active compounds read low 1.02 | locus YHR013C, strain ard1, active compounds read low 1 | locus YHR027C, strain rpn1, active compounds read low 0.986 | locus YHR030C, strain SLT2, active compounds read low 1.02 | locus YHR079C, strain IRE1 (second series), active compounds read low 0.971 | locus YHR079C, strain IRE1, active compounds read low 0.996 | locus YHR094C, strain hxt1, active compounds read low 0.983 | locus YHR129C, strain ARP1, active compounds read low 0.993 | locus YHR142W, strain chs7, active compounds read low 1.02 | locus YHR200W, strain rpn10, active compounds read low 0.963 | locus YIL066C, strain RNR3, active compounds read low 1.02 | locus YIL073C, strain SPO22, active compounds read low 0.977 | locus YIL125W, strain kgd1, active compounds read low 1 | locus YIR030C, strain dcg1, active compounds read low 0.975 | locus YJL092W, strain hpr5, active compounds read low 0.991 | locus YJL095W, strain BCK1 (second series), active compounds read low 0.985 | locus YJL095W, strain BCK1, active compounds read low 0.963 and 1.01 | locus YJL115W, strain asf1, active compounds read low 0.981 | locus YJL129C, strain trk1, active compounds read low 0.992 | locus YJL134W, strain LCB3, active compounds read low 0.992 | locus YJL154C, strain vps35, active compounds read low 0.986 | locus YJL164C, strain tpk1, active compounds read low 1.03 | locus YJL166W, strain qcr8, active compounds read low 1.04 | locus YJL168C, strain set2, active compounds read low 0.976 | locus YJL187C, strain SWE1 (second series), active compounds read low 0.98 | locus YJL187C, strain SWE1, active compounds read low 0.997 | locus YJR043C, strain POL32, active compounds read low 1.09 | locus YJR066W, strain TOR1, active compounds read low 0.939 | locus YKL009W, strain mrt4, active compounds read low 1.05 | locus YKL068W, active compounds read low 0.982 | locus YKL085W, strain MDH1 (second series), active compounds read low 0.976 | locus YKL085W, strain MDH1, active compounds read low 0.976 | locus YKL160W, strain elf1, active compounds read low 1.04 | locus YKL190W, strain CNB1, active compounds read low 0.975 | locus YKR001C, strain vps1, active compounds read low 1.02 | locus YKR026C, strain gcn3, active compounds read low 0.981 | locus YKR091W, strain srl3, active compounds read low 0.993 | locus YLL001W, strain dnm1, active compounds read low 0.985 | locus YLL026W, active compounds read low 0.991 | locus YLL041C, strain sdh2, active compounds read low 1.02 | locus YLR027C, strain aat2, active compounds read low 1.02 | locus YLR039C, strain RIC1, active compounds read low 1 | locus YLR058C, strain SHM2, active compounds read low 1.01 | locus YLR102C, strain apc9, active compounds read low 0.981 | locus YLR113W, strain HOG1, active compounds read low 0.983 | locus YLR221C, strain rsa3, active compounds read low 0.999 | locus YLR258W, strain gsy2, active compounds read low 1.02 | locus YLR262C, strain YPT6 (second series), active compounds read low 1.05 | locus YLR268W, strain sec22, active compounds read low 1.03 | locus YLR320W, strain mms22, active compounds read low 0.999 | locus YLR342W, strain FKS1, active compounds read low 1 | locus YLR357W, strain rsc2, active compounds read low 0.983 | locus YLR370C, strain arc18, active compounds read low 0.994 | locus YLR371W, strain rom2, active compounds read low 0.983 | locus YLR384C, strain iki3, active compounds read low 0.98 | locus YLR418C, strain cdc73, active compounds read low 0.953 | locus YML016C, strain PPZ1, active compounds read low 0.977 | locus YML032C, strain rad52, active compounds read low 1.01 | locus YML120C, strain ndi1, active compounds read low 1.01 | locus YML124C, strain tub3, active compounds read low 0.988 | locus YMR058W, strain fet3, active compounds read low 1 | locus YMR078C, strain ctf18, active compounds read low 0.974 | locus YMR125W, strain sto1, active compounds read low 0.998 | locus YMR129W, active compounds read low 0.995 | locus YMR205C, strain PFK2, active compounds read low 1.02 | locus YMR223W, strain ubp8, active compounds read low 0.975 | locus YMR231W, strain pep5, active compounds read low 0.977 | locus YMR307W, strain GAS1, active compounds read low 1.22 | locus YNL067W, strain RPL9B, active compounds read low 0.965 | locus YNL071W, strain lat1, active compounds read low 1.01 | locus YNL153C, strain GIM3, active compounds read low 0.964 | locus YNL183C, strain NPR1, active compounds read low 0.946 | locus YNL209W, strain ssb2, active compounds read low 1.01 | locus YNL233W, strain BNI4, active compounds read low 0.993 | locus YNL248C, strain rpa49, active compounds read low 0.983 | locus YNL250W, strain rad50, active compounds read low 0.943 | locus YNL271C, strain bni1, active compounds read low 0.968 | locus YNL298W, strain CLA4, active compounds read low 0.989 | locus YNL307C, strain MCK1, active compounds read low 0.985 | locus YNL322C, strain KRE1 (second series), active compounds read low 0.992 | locus YNR049C, strain mso1, active compounds read low 0.993 | locus YNR052C, strain pop2, active compounds read low 0.975 | locus YOL012C, strain htz1 0.732 | locus YOL147C, strain pex11, active compounds read low 0.986 | locus YOR001W, strain rrp6, active compounds read low 0.964 | locus YOR061W, strain CKA2, active compounds read low 1.02 | locus YOR069W, strain VPS5, active compounds read low 0.992 | locus YOR070C, strain gyp1, active compounds read low 1.01 | locus YOR080W, strain dia2, active compounds read low 0.98 | locus YOR083W, strain WHI5, active compounds read low 1.05 | locus YOR106W, strain vam3, active compounds read low 1.02 | locus YOR136W, strain idh2, active compounds read low 0.989 | locus YOR144C, strain elg1, active compounds read low 0.998 | locus YOR184W, strain ser1, active compounds read low 1.09 | locus YOR231W, strain MKK1, active compounds read low 1.01 | locus YOR265W, strain rbl2, active compounds read low 0.998 | locus YOR270C, strain vph1, active compounds read low 1.01 | locus YOR290C, strain snf2, active compounds read low 1.06 | locus YOR316C, strain cot1, active compounds read low 0.966 | locus YPL051W, strain arl3, active compounds read low 0.979 | locus YPL078C, strain atp4, active compounds read low 1.04 | locus YPL106C, strain sse1, active compounds read low 0.997 | locus YPL240C, strain hsp82, active compounds read low 0.993 | locus YPL241C, strain CIN2, active compounds read low 0.986 | locus YPL256C, strain CLN2, active compounds read low 0.978 | locus YPR119W, strain clb2, active compounds read low 0.952 | locus YPR141C, strain kar3, active compounds read low 0.961 | locus YPR163C, strain tif3, active compounds read low 0.983 | locus YPR167C, strain met16, active compounds read low 0.979 | strain wtn01, active compounds read low 1.01
